PubChem BioAssay (Tox21)
Values joined by “and” are separate entries in the source; they are usually repeats but may differ in a detail not shown here. Identical values can stand only once. Records with an inconclusive call do not appear. A call without a number means that no potency is given here. Some structures have more than one record in an assay (separate samples or runs), and their calls can disagree. Active and inactive are the calls of the source. Unless noted, the call rests on the fitted dose curve; in most records, active means well fitted curve in the direction sought with a large enough effect in the repeat runs; inconclusive means weak or mixed curves; inactive means no such curve, though single readings can be large; an effect the other way counts as inactive or inconclusive.

Assays:
[1] = molecular target: Acetylcholinesterase (Homo sapiens) (UniProt P22303); assay: Acetylcholinesterase (AChE) small molecule antagonists: colormetric cell-based qHTS assay (AID 1347395; calls by dose curve; further: nearly all actives have a fitted effect of over 30% in size)
Chain of Acetylcholinesterase (Homo sapiens) (P22303 whole entry, looked up): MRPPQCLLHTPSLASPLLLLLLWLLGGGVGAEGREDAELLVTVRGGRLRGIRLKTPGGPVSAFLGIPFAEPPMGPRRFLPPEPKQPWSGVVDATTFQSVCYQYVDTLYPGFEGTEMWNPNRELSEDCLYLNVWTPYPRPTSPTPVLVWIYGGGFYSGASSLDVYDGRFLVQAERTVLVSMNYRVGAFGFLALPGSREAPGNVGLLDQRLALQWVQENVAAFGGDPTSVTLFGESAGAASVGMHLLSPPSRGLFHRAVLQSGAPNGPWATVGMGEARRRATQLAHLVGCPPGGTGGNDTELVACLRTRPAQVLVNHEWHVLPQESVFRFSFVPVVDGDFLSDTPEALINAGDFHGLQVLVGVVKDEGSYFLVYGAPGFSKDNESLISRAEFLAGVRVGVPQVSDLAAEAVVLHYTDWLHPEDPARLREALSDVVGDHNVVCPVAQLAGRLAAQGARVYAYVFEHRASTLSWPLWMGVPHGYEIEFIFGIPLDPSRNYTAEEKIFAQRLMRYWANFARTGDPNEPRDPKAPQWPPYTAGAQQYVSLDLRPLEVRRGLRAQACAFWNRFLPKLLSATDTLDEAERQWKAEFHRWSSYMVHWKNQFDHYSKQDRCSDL
In short: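 Endogenous AChE of human neuroblastoma SH-SY5Y cells was measured with an Ellman-type DTNB/acetylthiocholine mix. Compound pretreatment lasted 30 min at 37 C; substrate reaction ran 90 min at 37 C.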

[2] = molecular target: Acetylcholinesterase (Homo sapiens) (UniProt P22303); assay: Acetylcholinesterase (AChE) small molecule antagonists: enzyme-based qHTS assay (AID 1347397; calls by dose curve; further: nearly all actives have a fitted effect of over 55% in size); conditions: Potency: AChE enzyme activity inhibition
In short: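 First, recombinant human AChE (50 mU/mL as dispensed) received test compound or DMSO. Second, plates stood 30 min at room temperature. Third, DTNB and acetylthiocholine were added, followed by 10 min at room temperature and colorimetric detection.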

[3] = molecular target: Acetylcholinesterase (Homo sapiens) (UniProt P22303); assay: Acetylcholinesterase (AChE) small molecule antagonists: fluorescence cell-based qHTS assay (AID 1347398; calls by dose curve; further: nearly all actives have a fitted effect of over 50% in size); conditions: Potency: AChE activity
In short: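 Homogeneous quantitative HTS format. SH-SY5Y cells seeded at 2,000 per well settle overnight at 37 C. Compound pretreatment runs 30 min (37 C, 5% CO2); substrate/probe mix then reacts 40 min at RT before reading 490/520 nm.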

[4] = molecular target: Acetylcholinesterase (Homo sapiens) (UniProt P22303); assay: Acetylcholinesterase (AChE) small molecule antagonists: enzyme-based qHTS assay with human liver microsomes (AID 1347399; calls by dose curve; further: nearly all actives have a fitted effect of over 60% in size); conditions: Potency: qHTS inhibition
In short: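 Recombinant human AChE (50 mU/mL in the enzyme mix) and human liver microsomes (0.25 mg/mL final) were preincubated with compound and NADPH (0.25 mg/mL final) for 30 min at 37 C. Acetylthiocholine/DTNB was then added; thiocholine was read colorimetrically after 10 min at room temperature.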

[5] = molecular target: Cytochrome P450 2C9 (Homo sapiens) (UniProt P11712); assay: Cytochrome P450 Family 2 Subfamily C Member 9 (CYP2C9) small molecule antagonists: luciferase reporter qHTS assay (AID 1671198); further: nearly all actives have a fitted effect of over 50% in size; further: potency means the concentration at half of the fitted maximal effect
Chain of Cytochrome P450 2C9 (Homo sapiens) (P11712 whole entry, looked up): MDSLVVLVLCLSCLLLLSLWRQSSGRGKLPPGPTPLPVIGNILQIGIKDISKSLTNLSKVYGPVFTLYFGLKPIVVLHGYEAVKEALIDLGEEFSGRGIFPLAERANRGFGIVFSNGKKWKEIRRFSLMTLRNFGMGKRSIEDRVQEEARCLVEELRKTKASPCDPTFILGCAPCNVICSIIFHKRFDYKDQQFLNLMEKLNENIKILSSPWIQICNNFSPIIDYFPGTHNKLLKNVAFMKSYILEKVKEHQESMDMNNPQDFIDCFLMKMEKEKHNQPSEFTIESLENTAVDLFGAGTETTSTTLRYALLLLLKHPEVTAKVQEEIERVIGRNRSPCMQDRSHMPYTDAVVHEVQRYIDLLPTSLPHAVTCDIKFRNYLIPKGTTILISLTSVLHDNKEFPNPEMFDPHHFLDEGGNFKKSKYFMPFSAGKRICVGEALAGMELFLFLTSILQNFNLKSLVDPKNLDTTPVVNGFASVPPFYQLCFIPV
In short: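 Enzyme-substrate mix preincubated with compound 10 min at room temperature; reaction started with NADPH regeneration solution, 1 h 37C. Luminescent luciferin product read after 20 min detection reagent.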

[6] = molecular target: Voltage-gated inwardly rectifying potassium channel KCNH2 (Homo sapiens) (UniProt Q12809); assay: Human Ether-a-go-go-Related Gene (hERG) channel small molecule antagonists: fluorescence cell-based qHTS assay (AID 1671200); further: nearly all actives have a fitted effect of over 50% in size; further: potency means the concentration at half of the fitted maximal effect
Chain of Voltage-gated inwardly rectifying potassium channel KCNH2 (Homo sapiens) (Q12809 whole entry, looked up): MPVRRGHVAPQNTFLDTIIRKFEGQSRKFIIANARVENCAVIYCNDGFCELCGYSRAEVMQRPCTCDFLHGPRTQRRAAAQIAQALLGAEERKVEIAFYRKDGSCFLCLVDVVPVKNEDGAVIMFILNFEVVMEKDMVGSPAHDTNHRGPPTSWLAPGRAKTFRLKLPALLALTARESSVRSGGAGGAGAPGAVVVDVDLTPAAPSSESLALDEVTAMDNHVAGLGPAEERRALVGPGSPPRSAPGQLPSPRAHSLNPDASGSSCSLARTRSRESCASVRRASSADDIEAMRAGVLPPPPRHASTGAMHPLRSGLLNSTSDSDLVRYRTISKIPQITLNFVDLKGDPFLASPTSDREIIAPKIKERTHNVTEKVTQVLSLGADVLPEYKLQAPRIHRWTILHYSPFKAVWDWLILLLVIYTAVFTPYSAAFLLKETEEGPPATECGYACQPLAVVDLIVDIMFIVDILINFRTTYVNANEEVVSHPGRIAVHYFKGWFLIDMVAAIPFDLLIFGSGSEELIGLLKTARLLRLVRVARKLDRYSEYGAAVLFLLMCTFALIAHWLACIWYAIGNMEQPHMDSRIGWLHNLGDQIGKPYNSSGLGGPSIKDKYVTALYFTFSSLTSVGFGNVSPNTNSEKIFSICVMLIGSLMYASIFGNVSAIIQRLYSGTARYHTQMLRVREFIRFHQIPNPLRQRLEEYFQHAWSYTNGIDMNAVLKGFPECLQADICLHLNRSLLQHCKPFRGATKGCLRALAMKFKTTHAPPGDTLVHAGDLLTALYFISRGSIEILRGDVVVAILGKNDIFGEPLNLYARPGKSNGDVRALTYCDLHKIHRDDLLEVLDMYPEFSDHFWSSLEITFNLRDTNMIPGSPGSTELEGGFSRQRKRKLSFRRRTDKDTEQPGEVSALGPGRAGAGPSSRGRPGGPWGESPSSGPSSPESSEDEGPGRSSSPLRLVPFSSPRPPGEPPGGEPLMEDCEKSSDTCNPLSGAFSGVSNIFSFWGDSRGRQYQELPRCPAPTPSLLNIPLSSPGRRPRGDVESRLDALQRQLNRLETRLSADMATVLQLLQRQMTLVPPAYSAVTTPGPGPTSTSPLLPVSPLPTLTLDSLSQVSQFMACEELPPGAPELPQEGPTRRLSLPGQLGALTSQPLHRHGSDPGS
In short: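 Quantitative HTS in hERG-U2OS cells: thallium entry through the channel reports activity, read as continuous 480/540 nm fluorescence over 2 min after stimulus addition.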

[7] = molecular target: Cytochrome P450 3A4 (Homo sapiens) (UniProt P08684); assay: Cytochrome P450 Family 3 Subfamily A Member 4 (CYP3A4) small molecule antagonists: luciferase reporter qHTS assay (AID 1671201); further: nearly all actives have a fitted effect of over 50% in size; further: potency means the concentration at half of the fitted maximal effect
Chain of Cytochrome P450 3A4 (Homo sapiens) (P08684 whole entry, looked up): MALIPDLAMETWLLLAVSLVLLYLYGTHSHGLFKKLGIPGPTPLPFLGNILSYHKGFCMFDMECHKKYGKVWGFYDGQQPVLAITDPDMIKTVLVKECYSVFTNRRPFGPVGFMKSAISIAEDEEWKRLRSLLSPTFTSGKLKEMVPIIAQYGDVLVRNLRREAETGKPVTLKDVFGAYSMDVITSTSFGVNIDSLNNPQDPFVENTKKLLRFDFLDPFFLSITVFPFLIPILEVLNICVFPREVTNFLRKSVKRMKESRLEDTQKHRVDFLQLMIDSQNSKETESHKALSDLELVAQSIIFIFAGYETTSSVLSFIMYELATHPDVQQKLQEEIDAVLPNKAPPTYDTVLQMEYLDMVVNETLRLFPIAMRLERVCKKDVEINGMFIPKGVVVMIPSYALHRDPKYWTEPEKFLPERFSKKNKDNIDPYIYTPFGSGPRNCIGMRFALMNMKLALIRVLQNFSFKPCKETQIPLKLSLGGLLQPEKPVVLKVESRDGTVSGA
In short: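 Inhibition of CYP3A4 is measured as loss of light: the enzyme converts a proluciferin substrate to luciferin, detected luminescently. Reaction ran 1 h at room temperature with NADPH regeneration after a 10 min compound preincubation.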

[8] = molecular target: Cytochrome P450 2C19 (Homo sapiens) (UniProt P33261); assay: Cytochrome P450 Family 2 Subfamily C Member 19 (CYP2C19) small molecule antagonists: luciferase reporter qHTS assay (AID 1671197); further: nearly all actives have a fitted effect of over 65% in size; further: potency means the concentration at half of the fitted maximal effect
Chain of Cytochrome P450 2C19 (Homo sapiens) (P33261 whole entry, looked up): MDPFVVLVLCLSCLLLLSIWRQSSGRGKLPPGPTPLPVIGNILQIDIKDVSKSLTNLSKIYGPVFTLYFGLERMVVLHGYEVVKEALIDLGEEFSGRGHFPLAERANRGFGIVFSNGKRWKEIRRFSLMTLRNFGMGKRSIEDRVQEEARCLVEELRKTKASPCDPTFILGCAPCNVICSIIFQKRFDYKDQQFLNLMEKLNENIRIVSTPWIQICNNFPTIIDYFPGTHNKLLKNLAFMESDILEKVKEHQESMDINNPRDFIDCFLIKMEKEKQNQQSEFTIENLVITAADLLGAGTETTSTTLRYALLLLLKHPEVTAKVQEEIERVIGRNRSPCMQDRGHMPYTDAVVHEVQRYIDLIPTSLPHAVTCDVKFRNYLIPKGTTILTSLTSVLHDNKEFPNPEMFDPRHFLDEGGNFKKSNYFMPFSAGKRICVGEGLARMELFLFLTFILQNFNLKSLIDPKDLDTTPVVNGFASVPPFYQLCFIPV
In short: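 P450-Glo CYP2C19 system: enzyme-substrate mix with compound 10 min at room temperature, then NADPH regeneration solution, 1 h at 37C. Proluciferin-to-luciferin conversion detected by luminescence after 20 min with detection reagent; ketoconazole as positive control.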

[9] = molecular target: Cytochrome P450 1A2 (Homo sapiens) (UniProt P05177); assay: Cytochrome P450 Family 1 Subfamily A Member 2 (CYP1A2) small molecule antagonists: luciferase reporter qHTS assay (AID 1671199); further: nearly all actives have a fitted effect of over 50% in size; further: potency means the concentration at half of the fitted maximal effect
Chain of Cytochrome P450 1A2 (Homo sapiens) (P05177 whole entry, looked up): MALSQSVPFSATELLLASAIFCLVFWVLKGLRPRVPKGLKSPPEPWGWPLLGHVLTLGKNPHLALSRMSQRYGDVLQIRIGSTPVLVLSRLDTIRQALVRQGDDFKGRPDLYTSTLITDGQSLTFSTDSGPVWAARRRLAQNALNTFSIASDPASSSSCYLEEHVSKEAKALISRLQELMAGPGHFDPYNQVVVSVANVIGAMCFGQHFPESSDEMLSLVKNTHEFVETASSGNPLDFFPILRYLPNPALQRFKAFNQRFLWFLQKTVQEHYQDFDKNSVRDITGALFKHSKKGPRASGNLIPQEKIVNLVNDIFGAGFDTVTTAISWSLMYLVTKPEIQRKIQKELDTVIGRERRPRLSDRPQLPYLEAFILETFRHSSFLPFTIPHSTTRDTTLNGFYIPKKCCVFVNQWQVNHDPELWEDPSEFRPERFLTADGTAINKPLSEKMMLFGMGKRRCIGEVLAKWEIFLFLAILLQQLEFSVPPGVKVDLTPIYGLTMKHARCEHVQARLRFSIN
In short: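 Luminescence from luciferin formed by CYP1A2 from a proluciferin substrate, read 20 min after detection reagent. Compound was pre-incubated 10 min with enzyme-substrate, and reaction started with NADPH regeneration solution for 1 h at room temperature; furafylline control.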

[10] = molecular target: Cytochrome P450 2D6 (Homo sapiens) (UniProt P10635); assay: Cytochrome P450 Family 2 Subfamily D Member 6 (CYP2D6) small molecule antagonists: luciferase reporter qHTS assay (AID 1671196); further: nearly all actives have a fitted effect of over 50% in size; further: potency means the concentration at half of the fitted maximal effect
Chain of Cytochrome P450 2D6 (Homo sapiens) (P10635 whole entry, looked up): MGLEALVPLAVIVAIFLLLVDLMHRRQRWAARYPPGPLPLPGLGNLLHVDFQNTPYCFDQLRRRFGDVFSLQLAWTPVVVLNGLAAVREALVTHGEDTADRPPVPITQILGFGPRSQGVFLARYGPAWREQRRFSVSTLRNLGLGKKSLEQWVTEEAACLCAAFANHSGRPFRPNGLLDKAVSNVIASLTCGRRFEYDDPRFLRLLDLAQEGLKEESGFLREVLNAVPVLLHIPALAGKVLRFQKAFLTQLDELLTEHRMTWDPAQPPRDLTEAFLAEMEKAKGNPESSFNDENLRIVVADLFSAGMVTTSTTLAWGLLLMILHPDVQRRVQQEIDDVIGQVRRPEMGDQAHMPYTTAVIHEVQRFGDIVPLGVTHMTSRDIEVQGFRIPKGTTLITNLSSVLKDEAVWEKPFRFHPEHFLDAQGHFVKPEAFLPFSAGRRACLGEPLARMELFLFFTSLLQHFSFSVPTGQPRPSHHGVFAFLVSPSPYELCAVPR
In short: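 CYP2D6 activity was followed as luminescence from its luciferin product after a 1 h NADPH-driven reaction at room temperature. Enzyme-substrate mix and compound were pre-incubated for 10 min, and the signal was read 20 min after adding detection reagent.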

Structure (SMILES) | Potency [1] | Potency [2] | Potency [3] | Potency [4] | Potency [5] | Potency [6] | Potency [7] | Potency [8] | Potency [9] | Potency [10]
CC(C)c1ccc(CO)cc1 | inactive | inactive | inactive | inactive | 39.9 µM (active) | inactive | inactive |  |  | 
Cc1ccc2c(c1N)C(=O)c1ccccc1C2=O | inactive | inactive | inactive | inactive | 2.22 µM (active) and 3.99 µM (active) | inactive | inactive | 2.8 µM (active) and 5.03 µM (active) | 443 nM (active) and 633 nM (active) | 
C1=Cc2cccc3cccc1c23 | inactive | inactive | inactive | inactive | inactive | inactive | inactive |  | 31.2 µM (active) and 25.2 µM (active) | inactive
c1ccc(P(c2ccccc2)c2ccccc2)cc1 | inactive | inactive | inactive | inactive | 12.9 µM (active) and 7.96 µM (active) |  | inactive | 10.2 µM (active) and 7.1 µM (active) | inactive | 
NNC(N)=S | inactive | inactive | inactive | inactive |  | inactive | inactive | 73.8 µM (active) | 20.8 µM (active) and 31.7 µM (active) | 
CCOc1cc(Oc2ccc(C(F)(F)F)cc2Cl)ccc1[N+](=O)[O-] | inactive | inactive | inactive |  | 4.53 µM (active) and 6.33 µM (active) | inactive | inactive | 5.7 µM (active) and 7.1 µM (active) | 20 µM (active) | 2.27 µM (active) and 5.64 µM (active)
CC(C)(C)c1ccccc1O | inactive | inactive | inactive | inactive | inactive | inactive | inactive | inactive |  | 
COc1ccc(C=O)cc1 | inactive | inactive | inactive | inactive | inactive | inactive | inactive | inactive | inactive | 
N#CCCCl | inactive | inactive | inactive |  | inactive | inactive | inactive | 77.7 µM (active) and inactive | inactive | inactive
CCN(CC)N=O | inactive | inactive | inactive |  | inactive | inactive | inactive | 22.6 µM (active) | inactive | inactive
CCCCCc1cc(O)cc(O)c1 | inactive | inactive | inactive |  | 11.3 µM (active) and 31.7 µM (active) | inactive | 5.05 µM (active) and 22.4 µM (active) | 3.57 µM (active) and 6.33 µM (active) | 17.9 µM (active) and 35.6 µM (active) | 10.1 µM (active) and 31.7 µM (active)
CCOc1cc(C=O)ccc1O | inactive | inactive | inactive | inactive | inactive | inactive | inactive | inactive | 40 µM (active) and 39.9 µM (active) | 
CCCCCCOC(=O)c1ccccc1C(=O)OCCCCCC | inactive | inactive | inactive | inactive | 25.7 µM (active) and 7.96 µM (active) | inactive |  | 20.4 µM (active) and 7.96 µM (active) | 22.9 µM (active) and 10 µM (active) | 
O=S(=O)(Oc1ccc(Cl)cc1)c1ccc(Cl)cc1 | inactive | inactive | inactive | inactive | 32.1 µM (active) and 25.2 µM (active) | 24.5 µM (active) | inactive | 114 nM (active) and 126 nM (active) | 2.87 µM (active) and 4.48 µM (active) | 
Nc1ccc(Cl)c(Cl)c1 | inactive | inactive | inactive |  | 36.4 µM (active) and 35.6 µM (active) | inactive | 32.5 µM (active) | inactive | 40.9 µM (active) and 35.6 µM (active) | inactive
Brc1ccc(Oc2cc(Br)c(Br)cc2Br)c(Br)c1 | inactive | inactive | inactive |  | 31.7 µM (active) and 18 µM (active) | inactive | inactive | 1.78 µM (active) and 1.27 µM (active) | 31.7 µM (active) and 32 µM (active) | 35.6 µM (active) and inactive
COP(=S)(OC)Oc1cc(Cl)c(Cl)cc1Cl | inactive | inactive | inactive | inactive | 9.95 µM (active) and 7.76 µM (active) | inactive |  | 19.9 µM (active) and 7.76 µM (active) | 15.8 µM (active) and 11 µM (active) | 
CCC(=O)O[C@H]1CC[C@H]2[C@@H]3CCC4=CC(=O)CC[C@]4(C)[C@H]3CC[C@]12C | inactive | inactive | inactive | inactive | 25.2 µM (active) and 30.9 µM (active) | 34.7 µM (active) | inactive | 17.8 µM (active) and inactive | inactive | 
